Data taken from PubChem BioAssay (Tox21).
Results filed as inconclusive are left out. A call without a number means that no potency is given here. Activity calls are given as the source filed them. Unless noted, calls follow the shape of the dose curve; as a rule, active = well fitted cell-killing curve with a large enough effect in the repeat runs; inconclusive = weak or mixed curves, or effect the other way; inactive = flat fitted curve, though single readings scatter.

Target: Estrogen receptor beta (Homo sapiens) (UniProt Q92731)
Assay: qHTS assay to identify small molecule antagonists of the estrogen receptor beta (ER-beta) signaling pathway (AID 1259378; active = well fitted inhibition curve with a large enough effect in the signal ratio in the repeat runs, not every such curve was filed as active; the % refers to the signal ratio)
Conditions: ER-beta-UAS-bla HEK293T, beta-lactamase FRET ratio, 16 h; series mostly up to 92.4 µM
Summary of the method: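 Antagonist mode: compounds added to beta-lactamase reporter HEK293T ER-beta-UAS cells stimulated with E2 (1nM final), 16 hr at 37C. LiveBLAzer B/G FRET substrate, 2 hours room temperature, fluorescence read-out.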

Chain of Estrogen receptor beta (Homo sapiens) (Q92731 whole entry, looked up): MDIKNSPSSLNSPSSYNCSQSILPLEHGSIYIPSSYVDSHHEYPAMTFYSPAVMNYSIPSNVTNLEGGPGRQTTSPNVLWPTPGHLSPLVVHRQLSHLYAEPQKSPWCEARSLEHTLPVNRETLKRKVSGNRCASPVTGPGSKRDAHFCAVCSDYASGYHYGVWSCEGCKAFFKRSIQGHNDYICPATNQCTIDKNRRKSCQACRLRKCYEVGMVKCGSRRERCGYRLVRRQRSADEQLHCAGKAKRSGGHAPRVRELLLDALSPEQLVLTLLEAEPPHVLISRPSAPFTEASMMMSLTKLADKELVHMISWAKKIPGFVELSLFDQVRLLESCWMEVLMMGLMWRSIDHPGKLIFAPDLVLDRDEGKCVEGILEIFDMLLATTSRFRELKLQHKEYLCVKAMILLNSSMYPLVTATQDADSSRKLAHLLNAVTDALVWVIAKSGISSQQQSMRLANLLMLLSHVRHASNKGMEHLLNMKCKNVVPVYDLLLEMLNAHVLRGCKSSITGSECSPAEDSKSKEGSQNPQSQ

Compound	Potency
NCCOCCOCCN	inactive
O=C1CCCN1CCO	inactive
C=CC(C)CCC=C(C)C (configuration not stated)	inactive
CC1(C)CC(O)CC(C)(C)N1[O]	inactive
CCOC(=O)CC(O)(CC(=O)OCC)C(=O)OCC	inactive
O=C1OC(=O)C2CC=CCC12 (configuration not stated)	inactive
CCCc1ccc(OC)cc1	inactive
O=C(Nc1ccc2c(c1)Cc1ccccc1-2)C(F)(F)F	inactive
CC(=O)c1ccc(Cl)c(Cl)c1Cl	inactive

Test system: not listed separately
Assay: qHTS assay to identify small molecule agonists of the androgen receptor (AR) signaling pathway in the presence of an antagonist - cell viability counter screen (AID 1259379);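 also: MDA-kb2 human breast cancer cells carrying an MMTV luciferase reporter; nearly all actives have a fitted effect of over 25% in size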
Conditions: MDA-kb2 viability, CellTiter-Fluor, 16 h; series mostly up to 92.4 µM
Summary of the method: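 Seed MDA-kb2 at 3,000 cells/well; incubate 5 hr, 37C, 0% CO2. Add nilutamide to 3.0uM final, then pin compounds at 15 concentrations. Incubate 16 hr. Add CellTiter-Fluor at 15 hr, read fluorescence after 1 hr.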

Compound	Potency
CCOc1ccc2c(c1)C(C)CC(C)(C)N2 (configuration not stated)	inactive
O=c1c2ccccc2oc2ccccc12	inactive
Cc1cccc(C)c1NC(=O)CN1CCCC1	inactive
Cc1cc(N)n(-c2ccccc2)n1	inactive
Cc1nc(C)c(C)nc1C	inactive
O=C(O)c1ccccc1[N+](=O)[O-]	inactive
O=c1[nH][nH]c2ccccc12	inactive
Cc1c(Cl)cccc1[N+](=O)[O-]	inactive
CCOc1ccccc1O	inactive
O=C(OC1C[C@H]2CC[C@@H](C1)[N+]21CCCC1)C(O)(c1ccccc1)c1ccccc1 (some centres not stated)	inactive
O=C(O)c1cc(C(=O)O)c(C(=O)O)cc1C(=O)O	inactive
CC/C=C/CCO	inactive
O=C(c1ccc(Cl)cc1)c1ccc(Cl)cc1	inactive
CC/C=C\CCO	inactive
CCCCCCOC(=O)c1ccccc1	inactive
CC(O)C(C)O (configuration not stated)	inactive
CC1(C)[C@@H]2CC[C@]3(C2)[C@@H]1C(=O)CCC3(C)C	inactive
FC1(F)C(F)(F)C(F)(F)C2(F)C(F)(C1(F)F)C(F)(F)C(F)(F)C1(F)C(F)(F)C(F)(F)C(F)(F)C(F)(F)C12F (configuration not stated)	inactive
